The values that follow come from PubChem BioAssay (NCATS).

Test [1] deals with Zika virus NS2B-NS3 protease (unlinked complex). The test can be described thus: Primary screen GU Rhodamine qHTS for Zika virus inhibitors: Unlinked NS2B-NS3 protease assay (AID 1347159). Note: nearly all actives have a fitted effect of over 60% in size. The settings on record: Recombinant ZIKV NS2B-NS3 protease, Rhodamine110 substrate fluorescence; series mostly up to 107 µM. In a few lines: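 Noncovalent NS2B hydrophilic domain/NS3 protease complex (25 nM final) in 10 mM Tris-HCl pH 8.0, 0.01% Tween 20, preincubated 15 min with compounds (up to 114 microM), then 1.5 microM Rhodamine110 substrate. Fluorescence change over 15 min fitted to 4-parameter Hill.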
In general terms: qHTS replaces the single test concentration by a dilution series.

Test [2] concerns Zika virus NS2B-NS3 protease (linked construct). The test can be described thus: Primary screen NINDS Rhodamine qHTS for Zika virus inhibitors (AID 1347160). Note: nearly all actives have a fitted effect of over 55% in size. The conditions noted are these: purified NS2B-NS3 protease, Rhodamine110 substrate fluorescence; series mostly up to 57.1 µM. Summed up: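 Purified NS2B-NS3 protease with the NS2B hydrophilic domain joined by a flexible linker (25 nM) in 10 mM Tris-HCl pH 8.0, 0.01% Tween 20, preincubated 15 min at RT with compound; Rhodamine110 peptide substrate 1.5 µM; fluorescence change over 15 min; 4-parameter Hill fit.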

Inconclusive results are not listed. Unmarked numbers belong to inactive results. Active and inactive are the calls of the source. Calls come from the whole dose curve; as a rule, active = well fitted inhibition curve with a large enough effect; inconclusive = small, poorly fitted or top-dose-only effect; inactive = no such curve, though single readings can be large or run the other way.
% is set by controls: 0 for no effect and ±100 for the full control effect; potency is the fitted concentration of half-maximal effect.

On to `CC(C)(F)C[C@@H](N[C@@H](c1ccc(-c2ccc(S(C)(=O)=O)cc2)cc1)C(F)(F)F)C(=O)NC1(C#N)CC1`, for which the Potency result in test [1] and in test [2] was “inactive” throughout.

Regarding `COC1CC(O[C@H]2CC[C@@]3(C)C(=CC[C@]4(O)C3[C@H](OC(C)=O)[C@@H](OC(=O)c3ccccc3)[C@]3(C)[C@@H](C(C)=O)CC[C@@]34O)C2)OC(C)C1OC1CC(OC)C(OC2CC(OC)C(OC3OC(C)C(OC4OC(CO)C(O)C(O)C4O)C(OC)C3O)C(C)O2)C(C)O1` (some centres undefined), the activity change, negative = inhibition in test [1] is 25.7% [at 19.1 µM]; in test [2], -1.64% [at 10.7 µM].

For `C=C(C(=O)OC)C1C(O)CC2(C)C(=O)CCC(O)(CO)C2C1O` (centres undefined), the Potency result in test [1] and in test [2] was “inactive” in each case.

As to `CC(/C=C/C1=CC2=CC(=O)C(C)(O)C(O)C2=CO1)=C\C(C)CCO` (centres undefined), the Potency result in test [1] and in test [2] was “inactive” throughout.

As for `NC(=O)[C@H]1CCS[C@@H]2C[C@]3(CCCN3C(=O)Cc3ccc(NC(=O)COc4ccc(Cl)cc4Cl)cc3)C(=O)N12`, the Potency entry in test [1] and in test [2] was “inactive” throughout.

Take `CCN1CCN(Cc2ccc(NC(=O)c3ccc(C)c(/C=C/c4cnc5[nH]ccc5c4OC)c3)cc2C(F)(F)F)CC1`: the Potency result in test [1] and in test [2] was “inactive” each time.

Regarding `C=C[C@H]1C(O[C@@H]2O[C@H](CO)[C@@H](O)[C@H](O)[C@H]2O)OC=C2C(=O)N3CCc4c([nH]c5ccccc45)C3CC21` (some centres undefined), the Potency entry in test [1] and in test [2] was “inactive” each time.

As for `CC(=O)NC1=NN(C(C)=O)C(C)(c2ccccc2)S1` (centres undefined), the Potency entry in test [1] and in test [2] was “inactive” in each case.

Regarding `COc1cc(C(=O)OC[C@@]2(O)CO[C@@H](O[C@H]3[C@H](Oc4ccc(C(=O)O)cc4OC)O[C@H](CO)[C@@H](O)[C@@H]3O)[C@@H]2O)ccc1O`, the Potency result in test [1] and in test [2] was “inactive” throughout.

Turning to `C[C@@H]1CC[C@]2(C(=O)O[C@@H]3O[C@H](CO)[C@@H](O)[C@H](O)[C@H]3O)CC[C@]3(C)C(=CCC4[C@@]5(C)C[C@@H](O)[C@H](O)[C@@](C)(C(=O)O[C@H]6[C@H](O)C[C@@]7(C)C(CC[C@]8(C)C7CC=C7[C@H]9[C@](C(=O)O[C@@H]%10O[C@H](CO)[C@@H](O)[C@H](O)[C@H]%10O)(CC[C@@H](C)[C@@]9(C)O)CC[C@]78C)[C@@]6(CO)C(=O)O)C5CC[C@]43C)[C@@H]2[C@]1(C)O` (some centres undefined), the activity change, negative = inhibition was -16.4% [at 19.1 µM] in test [1] and -25.7% [at 10.7 µM] in test [2].

Turning to `O=C1OCC(c2ccccc2)=C1Cc1ccccc1`, the Potency result in test [1] and in test [2] was “inactive” in each case.

On to `C=C[C@@](C)(O)CC/C=C(\C)C(=O)O[C@@H]1[C@@H]2O[C@]2(C)[C@H]2[C@H](O[C@@H]3O[C@H](CO)[C@@H](O)[C@H](O)[C@H]3O)OC=C[C@@]12O`, for which the Potency result in test [1] and in test [2] was “inactive” each time.

In the case of `CC(NC(=O)C(O)C(C)C)C(=O)NC1C(=O)N(C)CCc2ccccc21` (centres undefined), the Potency result in test [1] and in test [2] was “inactive” throughout.

In the case of `COC(=O)C1(C)c2[nH]c3ccccc3c2CCN1C(=O)CCl` (centres undefined), the Potency entry in test [1] and in test [2] was “inactive” each time.

For the compound `COC(=O)CCc1cc2ccoc2c(OC)c1O[C@@H]1O[C@H](CO)[C@@H](O)[C@H](O)[C@H]1O`, the Potency entry in test [1] and in test [2] was “inactive” in each case.

For `CC1(O)CCCC2(C)C1CCC13CC(CO)C(CCC12)C3` (centres undefined), the Potency result in test [1] and in test [2] was “inactive” throughout.

For `CC(C)c1cc(C(=O)N2CC[C@@H](NC(=O)C3CC3)C2)n[nH]1`, the Potency result in test [1] and in test [2] was “inactive” in each case.

Turning to `CC1CC(=O)C2=C(CCC3(O)C(O)c4c(O)cccc4C(=O)C23O)C1` (centres undefined), the Potency result in test [1] and in test [2] was “inactive” throughout.

In the case of `COc1cc(Nc2nc3c(s2)CCCC3c2ccc(F)cc2)ccc1-n1cnc(C)c1` (centres undefined), the Potency result in test [1] and in test [2] was “inactive” in each case.

In the case of `CC12CCC(C(OC3OC(COC4OCC(O)(CO)C4O)C(O)C(O)C3O)C1)C(C)(C)O2` (centres undefined), the Potency entry in test [1] and in test [2] was “inactive” throughout.

For the compound `CC(Oc1ccc2[nH]nc(/C=C/c3cnn(CCO)c3)c2c1)c1c(Cl)cncc1Cl` (centres undefined), the Potency result in test [1] and in test [2] was “inactive” each time.

In the case of `CC1=C(C(=O)O[C@@H]2O[C@H](COC3OCC(O)C(O)C3O)[C@@H](O)[C@H](O)[C@H]2O)C(C)(C)CCC1` (some centres undefined), the Potency result in test [1] and in test [2] was “inactive” each time.

For the compound `COc1cc(/C=C/C=O)cc(OC)c1O[C@@H]1O[C@H](CO)[C@@H](O)[C@H](O)[C@H]1O`, the Potency result in test [1] and in test [2] was “inactive” each time.

Take `Cc1cnc(NC(=O)Nc2cc(Br)c(C)cc2OCC2CNCCO2)cn1` (centres undefined): the Potency result in test [1] and in test [2] was “inactive” each time.

For `CC(=O)N[C@H]1[C@H](O[C@H]2CC[C@@]3(C)C(CC[C@]4(C)C3CC=C3[C@@H]5CC(C)(C)CC[C@]5(C(=O)OC5OCC(O)C(O)C5O)CC[C@]34C)C2(C)C)O[C@H](COC2OC(C)C(O)C(OC3OC(C)C(O)C(O)C3O)C2O)[C@@H](O)[C@@H]1O` (some centres undefined), the Potency entry in test [1] and in test [2] was “inactive” throughout.

Turning to `COc1ccc(F)cc1-c1cc(NC(=O)[C@@H]2CCCNC2)ncc1Cl`, the Potency entry in test [1] and in test [2] was “inactive” each time.

With `CN(C)C(=O)NC1CCC(CCN2CCN(c3cccc(Cl)c3Cl)CC2)CC1` (centres undefined), in test [1], the activity change, negative = inhibition was 13.9% [at 19.1 µM]. In addition, the outcome in test [2] was “inactive [at 10.7 µM]”.

`C[C@@H]1O[C@@H](O[C@H]2[C@H](O)[C@@H](C(=O)O)O[C@@H](O[C@H]3CC[C@@]4(C)C(CC[C@]5(C)C4CC=C4C6CC(C)(C)CC[C@]6(C(=O)O)CC[C@]45C)C3(C)C)[C@@H]2O[C@@H]2OC[C@@H](O)[C@H](O)[C@H]2O)[C@H](O)[C@H](O)[C@H]1O` (some centres undefined): the Potency in test [1] was 8.91 µM (active); in test [2], 3.1 µM (active).

In the case of `CC(=O)C12OC(C)(C)OC1CC1C3CCC4=CC(=O)C=CC4(C)C3(F)C(O)CC12C` (centres undefined), the Potency result in test [1] and in test [2] was “inactive” in each case.

In the case of `CC1(C)CC[C@]2(CO[C@@H]3O[C@H](CO)[C@@H](O)[C@H](O)[C@H]3O)[C@@H](O)C[C@]3(C)C(=CCC4[C@@]5(C)CC[C@H](O[C@@H]6O[C@H](CO[C@@H]7O[C@H](CO[C@@H]8OC[C@@H](O)[C@H](O)[C@H]8O)[C@@H](O)[C@H](O)[C@H]7O)[C@@H](O)[C@H](O)[C@H]6O)C(C)(C)C5CC[C@]43C)[C@@H]2C1` (some centres undefined), the Potency result in test [1] and in test [2] was “inactive” in each case.

With `CC(C)(C)c1cc(Br)cc([C@H](CC(=O)O)NC(=O)CNC(=O)c2cc(O)cc(NC3=NCC(O)CN3)c2)c1` (some centres undefined), the Potency entry in test [1] and in test [2] was “inactive” each time.

`NC1CCCCN(c2c(F)cc3c(=O)c(C(=O)O)cn(C4CC4)c3c2Cl)C1` (centres undefined): the Potency entry in test [1] and in test [2] was “inactive” each time.

Consider `C[C@@H]1CC[C@]2(C(=O)O[C@@H]3O[C@H](CO)[C@@H](O)[C@H](O)[C@H]3O)CC[C@]3(C)C(=CCC4[C@@]5(C)C[C@@H](O)[C@H](O)[C@](C)(C(=O)O)C5CC[C@]43C)[C@@H]2[C@]1(C)O` (some centres undefined), for which the Potency result in test [1] and in test [2] was “inactive” throughout.

Regarding `COC(=O)C[C@H]1C(C)(C)[C@H](OC(=O)C(C)C)[C@@]2(O)C(=O)[C@]1(C)C1CC[C@]3(C)C(CC(=O)O[C@H]3c3ccoc3)[C@]13O[C@@H]32` (some centres undefined), the Potency entry in test [1] and in test [2] was “inactive” throughout.

Consider `Cc1cc(Cl)ccc1COc1ccnn1-c1cc(C(=O)O)ccn1`, for which the Potency entry in test [1] and in test [2] was “inactive” throughout.

With `COCCOc1ccc(N2CCN(CCn3ncc4c3nc(N)n3nc(-c5ccco5)nc43)CC2)cc1`, the Potency result in test [1] and in test [2] was “inactive” throughout.

As for `COC(=O)C1=CO[C@@H](O[C@@H]2O[C@H](CO)[C@@H](O)[C@H](O)[C@H]2O)[C@@H]2[C@@](C)(O)[C@@H](OC(=O)/C=C/c3ccc(O)cc3)C[C@]12O`, the Potency entry in test [1] and in test [2] was “inactive” throughout.

Consider `Cc1nc([C@](C)(O)CO)sc1-c1cnc(N)c(O[C@H](C)c2cc(F)ccc2-n2nccn2)c1`, for which the Potency entry in test [1] and in test [2] was “inactive” in each case.

For `CC(C)C(C#N)O[C@@H]1O[C@H](CO[C@@H]2O[C@@H](C)[C@H](O)[C@@H](O)[C@H]2O)[C@@H](O)[C@H](O)[C@H]1O` (some centres undefined), the Potency result in test [1] and in test [2] was “inactive” each time.

As for `C=C(C)C1CCC2(C(=O)O[C@@H]3O[C@H](CO[C@@H]4O[C@H](CO)[C@@H](O)[C@H](O)[C@H]4O)[C@@H](O)[C@H](O[C@@H]4O[C@@H](C)[C@H](O)[C@@H](O)[C@H]4O)[C@H]3O)CCC3(C(=O)O)C(CCC4C5(C)CCC(O)C(C)(C)C5CCC43C)C12` (some centres undefined), the Potency result in test [1] and in test [2] was “inactive” in each case.

`COc1cc(O)c2c(c1)C1=C[C@H](O)[C@@H](O)C[C@]1(C)OC2=O`: the Potency result in test [1] and in test [2] was “inactive” in each case.

Regarding `OC[C@H]1O[C@@H](OCCc2ccc(O)cc2)[C@H](O[C@@H]2OC[C@](O)(CO)[C@H]2O)[C@@H](O)[C@@H]1O`, the Potency result in test [1] and in test [2] was “inactive” throughout.
